The list is not random: actives were taken first. Their share in the collection is about 19%.
DT40 TDP1 CPT: growth inhibition of DT40 Tdp1-/-;hTDP1 cells with camptothecin (screen for TDP1 inhibitors). chicken DT40 Tdp1-/-;hTDP1 cells + 20 nM CPT, ATP luminescence, 48 h. Potency, µM (series often up to 46.2 µM), for the others: top-dose activity change, negative = growth inhibition, most hits filed as inhibitors. 12% of 420,000 active. AID 686979; also: potency is read from the fitted curve at half-maximal effect; nearly all actives have a fitted effect of over 55% in size
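Cell growth measured by CellTiter-Glo luminescence after a minimum 48 h, 37 C compound exposure with 20 nM CPT in Tdp1-knockout DT40 cells stably expressing hTDP1, seeded 400/well; qHTS titration format.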
HT1080 IDH1KD tx: toxicity to HT-1080 IDH1 knockdown cells (counter line) | HT-1080 IDH1 knockdown viability, ATP luminescence, 48 h | Potency, µM (top dose mostly 46.1 µM), for the others: at the top dose activity, negative = toxicity, usual class: cytotoxic | 2% of 360,000 active;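 also: potency is read from the fitted curve at half-maximal effect; 0% = DMSO wells and -100% = cell-free medium wells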
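Using the IDH1-knockdown HT-1080 line run in the same batch and compound series as the NT line, viability after 48 h at 37 °C was determined by CellTiter-Glo luminescence and expressed as % activity.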
TDP1 cell noCPT: qHTS for Inhibitors of human tyrosyl-DNA phosphodiesterase 1 (TDP1): qHTS in cells in absence of CPT; Potency, µM (top dose mostly 46.2 µM), for the others: at the top dose activity change, negative = growth inhibition, actives largely listed as inhibitors; 15% of 420,000 active; DT40 Tdp1-/- hTDP1 cells, no CPT, ATP luminescence, 48 h; also: potency is read from the fitted curve at half-maximal effect; nearly all actives have a fitted effect of over 55% in size
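No-CPT arm: Tdp1-/-;hTDP1 DT40 cells (400/well) plus compounds, incubated ≥48 hr at 37 °C. Readout CellTiter-Glo luminescence.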
HT1080-NT tox: kills 2HG-producing HT-1080-NT fibrosarcoma cells | HT-1080-NT fibrosarcoma viability, CellTiter-Glo ATP luminescence, 48 h | Potency, µM (doses to about 46.1 µM), inactives show at the highest dose activity, negative = less viability, most hits filed as cytotoxic | 1.6% of 360,000 active;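 also: NT is the 2HG producing partner of a matched IDH1 knockdown line; potency is read from the fitted curve at half-maximal effect; 0% = DMSO-treated cells and -100% = media-only wells without cells; nearly all actives have a fitted effect of over 55% in size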
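Read-out is CellTiter-Glo luminescence after 10 minutes at room temperature, following 48 hours' compound treatment of HT-1080-NT cells (750 cells/well, RPMI, 5% FBS, 37 degrees C).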
IL1B secr inh: blocks inflammasome-driven IL-1 beta release | THP-1 LPS/ATP IL-1B secretion, AlphaLISA, 16 h; stronger effect = lower value | activity change, % at 57.5 µM | 4.7% of 360,000 active | AID 743279; in the data active = activity change below about -50%; inconclusive = mostly about -30% to -49%
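Secreted IL-1B measured by AlphaLISA bead assay after 16 h compound exposure of THP-1 cells; compounds (final up to 57.5 uM) added 1 h before LPS (250 ng/mL) and ATP (1.25 mM) stimulation; lower signal means less secretion.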
Active calls of the source: *; ? = inconclusive; . = no result given; ! = not active in a repeat; [ ] = remark or other dose. Unless noted, calls follow the shape of the dose curve; as a rule, active = well fitted curve in the direction sought with a large enough effect; inconclusive = small, poorly fitted or top-dose-only effect, or another doubt; inactive = no such curve, though single readings can be large; an effect the other way counts as inactive or inconclusive. Unless noted, % is scaled to controls: 0 for no effect and ±100 for the full control effect.

SMILES	DT40 TDP1 CPT	HT1080 IDH1KD tx	TDP1 cell noCPT	HT1080-NT tox	IL1B secr inh
CCOC(=O)c1ccc(-n2c(C)nc3c(cnn3-c3ccc(Cl)cc3)c2=O)cc1	8.2µM*!	12.5%	5.8µM*!	16.7%	38.2
Cc1c(CCC(=O)NCc2ccc(F)cc2)c(=O)oc2cc(O)ccc12	-4.8%	.	-20.1%	.	.
Cc1cc(=O)oc2cc(Oc3ccc([N+](=O)[O-])cc3[N+](=O)[O-])ccc12	5.17µM*	?	4.61µM*	-2.0%	-104.0*
Cc1nc(SCc2ccccc2)c(C(F)(F)F)c(=O)[nH]1	-0.8%	2.4%	-2.9%	-11.9%	15.0
Cc1cc(C)c(S(=O)(=O)Nc2ccccc2C(=O)N2CCCC2)c(C)c1	?	-2.1%	?	-1.0%	-5.2
CN(Cc1nc2ccccc2c(=O)[nH]1)C(=O)c1cccc(S(=O)(=O)N2CCCC2)c1	-16.7%	-1.9%	7.0%	-1.4%	8.8
Cc1c(N=O)c(-c2ccccc2)n(O)[n+]1[O-]	?	3.2%	?	6.5%	0.0
O=C(Nc1ccc(Cc2ccncc2)cc1)c1ccc(S(=O)(=O)N2CCOCC2)cc1	?	?	18.4µM*	-4.6%	-18.9
Cc1cccc(-n2c(-c3ccco3)nc3c(cnn3-c3ccc(F)cc3)c2=O)c1	16.4µM*	.	16.4µM*	.	.
CC(=O)Nc1ccc(OC(=O)c2ccc(Br)c([N+](=O)[O-])c2)cc1	-25.0%	?	-27.3%	11.3%	-147.0*
CC(C)(C)c1ccc(C(=O)NCc2nnc(SCC(=O)NC3CCCCC3)o2)cc1	8.2µM*	6.9%	20.6µM*	8.3%	-14.9
COc1cccc(OC)c1OCCOc1ccc(C(=O)c2ccccc2)cc1	?	-12.5%	?	-12.2%	?
O=S(=O)(Nc1c(S(=O)(=O)c2ccccc2)c2nc3ccccc3nc2n1C1CCCCC1)c1ccccc1	9.2µM*	16.4µM*	5.17µM*	?	-68.8*
Cc1nc(N2CCC3(CC2)OCCO3)c2nnn(Cc3ccccc3F)c2n1	?	-16.7%	?	-1.5%	-59.6*
COc1ccc(C(=O)OCC(=O)c2ccc3c(c2)NC(=O)CO3)cc1OC	1.2%	10.6%	8.4%	1.9%	5.4
Nc1nc2c(c(=O)[nH]1)N(C=O)C(CNc1ccc(C(=O)N[C@@H](CCC(=O)O)C(=O)O)cc1)CN2 (stereo not given in full)	1.8%[21.1 µM]	.	2.2%[21.1 µM]	.	.
OCC[C@H]1C[C@H](O)[C@@H](O)[C@@]2(CCc3ccccc3O2)O1	-2.5%	11.5%	-9.3%	10.3%	14.8
COc1ccc(Cc2nnc(SCC(=O)N3CCCCC3)o2)cc1	4.5%	-20.6%	23.1µM*	-4.2%	-21.2
COc1ccc(NC(=O)Cc2coc3cc(C)c(C(C)C)cc23)cc1S(=O)(=O)N1CCOCC1	11.6µM*	-26.2%	11.6µM*	-10.7%	10.7
O=C1c2ccccc2NC(c2ccc(-c3ccc(Br)cc3)o2)N1O (stereo not given)	?	11.2µM*	?	7.94µM*	100.6
Cc1cc2c(ncn2Cc2ccccc2)c(N)c1C	-5.7%	-16.9%	-27.1%	-8.7%	-3.0
O=C(Nc1ccc(OC(F)(F)F)cc1)c1ccc2nc[nH]c2c1	-23.6%	3.0%	?	3.7%	21.2
Cc1ccc(C)c(Nc2nc(-c3ccncc3)nc3ccccc23)c1	-28.1%	-4.4%	?	-15.2%	12.8
CN(C(=O)Cn1cc(C(F)(F)F)cc(Cl)c1=O)C1CCS(=O)(=O)C1 (stereo not given)	6.6%	6.8%	-4.8%	7.8%	3.8
O=C(NNc1ccccc1)OCc1ccccc1	?	3.26µM*	?	?	-18.3
SMILES	DT40 TDP1 CPT	HT1080 IDH1KD tx	TDP1 cell noCPT	HT1080-NT tox	IL1B secr inh
COC(=O)[C@@H](NS(=O)(=O)c1cc(Br)ccc1Br)C(C)C	?	2.9%	?	0.1%	25.2
COc1cc(/C=C(\C#N)c2nc3ccccc3s2)ccc1OCC(=O)Nc1ccccc1	5.17µM*	7.1%	4.61µM*	8.8%	34.5
CC(=O)N1CCC(N(Cc2ccc(C)o2)C(=O)Nc2ccc(C)cc2)CC1	1.8%	.	-18.3%	.	.
CCOC(=O)c1ccc(NC(=O)c2nc[nH]c2C(=O)NCCCNC(=O)c2[nH]cnc2C(=O)Nc2ccc(C(=O)OCC)cc2)cc1	-0.3%	16.6%	-11.0%	13.2%	8.9
CC1=C(C(=O)OC2CCC(C)CC2)C(c2ccc(O)c([N+](=O)[O-])c2)NC(=O)N1 (stereo not given)	-26.3%	-0.3%	-13.9%	-11.9%	1.9
CCc1ccc(N/C(SCc2ccccc2C)=C(/C#N)C(=O)NCc2ccco2)cc1	?	-6.5%	?	0.9%	-11.4
COc1ccccc1NC(=O)NC1CCS(=O)(=O)C1 (stereo not given)	20.4%	16.3%	-4.1%	-0.1%	13.5
COc1ccc(S(=O)(=O)Nc2ccc(-c3ccc4nncn4n3)cc2)c(OC)c1	9.2µM*	?	10.3µM*	?	-6.7
COc1ccc(C(=O)CNc2ccc(C)cc2C)cc1	-12.2%	2.9%	?	-15.6%	-15.1
C/C=C/c1ccc2c(c1)O[C@H](CN(C)CC1CCOCC1)[C@@H](C)CN([C@H](C)CO)S2(=O)=O	23.1µM*	2.5%	18.4µM*	-0.8%	18.9
CCc1nc2c(OCc3cccc(Cl)c3)cccn2c1N(C)C(=O)Nc1ccccc1OC	18.4µM*	?	23.1µM*	?	-19.3
COc1ccccc1-c1ccc2c(c1)C(C)(Cc1ccc(Cl)cc1)C(=O)N2 (stereo not given)	2.5%	10.4%	0.1%	13.5%	7.1
O=C(Nc1ccccc1N1CCN(c2ccccc2)CC1)C12CC3CC(CC(C3)C1)C2	?	11.2%	20.6µM*	22.4%	8.5
Cc1ccc(-c2nc3c(Cl)cc(C(F)(F)F)cn3c2Cc2ccccc2)cc1	?	21.0%	?	10.1%	33.1
CC1CCN(c2nc3ccccn3c(=O)c2C=O)CC1	-13.0%	-6.2%	0.0%	3.8%	33.5
CCCCOC(=O)Nc1ccc(C(N)=O)cc1	-20.4%	13.7%	-10.7%	2.1%	-4.8

Assay outcomes (PubChem BioAssay)
